Screening data (PubChem BioAssay)
Most compounds without a hit are left out; they make up all but 3.1% or so of the library.
EWS-Fli block = blocks EWS/Fli oncoprotein-driven transcription; A673 NR0B1-luciferase reporter, viability-normalised; inhibition, % at 12.6 µM; hit rate 0.67% among 350,000;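 active = mean inhibition of at least 50% after viability correction, with every replicate also passing that limit; inconclusive = mean reaches 50% but only one of two replicates passes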;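 also: firefly luciferase signal divided by Alamar Blue viability fluorescence both relative to DMSO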
LMP1 NFkB inh = Epstein-Barr LMP1 NF-kappaB reporter inhibition; LMP1-induced NF-kappaB luciferase reporter cells, luminescence; inhibition, % at 12.5 µM; hit rate 0.69% among 350,000; AID 504558; in the data active = inhibition above about 41%; inconclusive = no clear call, values can overlap the other calls;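 also: 0% = neutral control wells and 100% = reference inhibitor control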
LGR2 antag = inhibitors of bursicon-induced Drosophila LGR2 receptor cAMP signaling; HEK293 LGR2, CRE-luciferase, bursicon-stimulated, 4 h; inhibition, % at 9.99 µM; hit rate 0.35% among 380,000; AID 720647;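 active = drop in luminescence signal, shown as inhibition above about 50% in the replicate tests, limit read from the data, passing the limit was not always enough; inconclusive = probably only some replicates passing the limit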;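 also: agonist challenge used bursicon conditioned medium at about half maximal strength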
PAX8 inh HTS = PAX8 transcriptional activity inhibition; RMG-I TPO-luciferase reporter, SteadyGlo, 24 h; inhibition, % at 12.6 µM; hit rate 1.2% among 360,000;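 active = mean replicate inhibition at least 60% with every replicate also reaching 60%; inconclusive = only one of the two criteria is met; inactive = mean below 60% and not all replicates reaching 60%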;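 also: luciferase light reporting Pax8 driven TPO promoter activity; plate controls were median of neutral control wells for no effect and mitoxantrone controls for full effect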
TROY signal inh = inhibitors of TROY-dependent NF-kB signaling. Q293 LMP1-TROYcd NF-kB luciferase reporter, 4 h. inhibition, % at 10 µM. hit rate 0.98% among 360,000. AID 1347056;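 active = compounds whose plate-normalised and pattern-corrected inhibition of the luciferase reporter signal at the single screening dose is 50% or more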
TWEAK-Fn14 inh = blocks TWEAK-Fn14 interaction in a reporter cell assay; TWEAK-stimulated Fn14 reporter cells, luciferase luminescence, 8 h; inhibition, % at 10 µM; AID 1159606; hit rate 2% among 360,000; in the data active = inhibition above about 50%
An asterisk follows results filed as active; ? = inconclusive; nt = no result given.

SMILES	EWS-Fli block	LMP1 NFkB inh	LGR2 antag	PAX8 inh HTS	TROY signal inh	TWEAK-Fn14 inh
Oc1c(C(Nc2cccc(C(F)(F)F)c2)c2cccnc2)ccc2cccnc12 (stereo not drawn)	nt	7	27	13	0	20
COc1ccc(/C=N/NS(=O)(=O)c2ccc(C)cc2)cc1OC(=O)c1ccccc1	nt	-7	nt	nt	2	14
O=C(c1cc(-c2ccc(Cl)cc2Cl)on1)N1CCCCCC1	-5	-26	-34	-160	-1	24
CCCSc1nc(C)c(-c2csc(C(C#N)=C3CCCC3)n2)cc1C#N	nt	5	1	nt	-10	64*
CCN1[C@@H]2c3ccc(C4=CCCCC4)c(=O)n3C[C@H]1[C@H](CO)[C@H]2C(=O)N1CCOCC1	3	nt	-12	nt	nt	nt
CN1C(=O)c2cc(NC(=O)C3CCC3)ccc2OC[C@H]2O[C@@H](CC(=O)NCC3CCCCC3)CC[C@H]21	0	nt	6	0	nt	nt
O=C(NCc1nc2ccccc2[nH]1)C1=C[C@H](c2csc3ccccc23)C[C@H](OCc2ccc(CO)cc2)O1	22	6	26	nt	22	55*
Cc1nn(S(=O)(=O)c2cccs2)c(C)c1Sc1ccc([N+](=O)[O-])cc1	nt	10	nt	18	35	50*
Cc1ccccc1OCCC(=O)N1CCN(S(=O)(=O)c2ccc(F)cc2)CC1	nt	-1	-15	15	-35	8
CCCNC(=O)N1C[C@@H]2[C@H](c3ccccc31)[C@@H](CO)N2Cc1ccc2c(c1)OCO2	6	nt	1	13	nt	nt
Nc1nccc(-c2ccc(-n3cnc4ccccc43)cc2)n1	-50	38	-19	-119	26	53*
CC(C)NC(=O)N[C@H]1CC[C@H](CC(=O)NCCN2CCCC2)O[C@H]1CO	-1	nt	2	3	nt	nt
O=C(c1ccc(F)cc1)N1CC(=O)N2[C@H](C1)[C@H](c1ccc(/C=C/c3ccccc3)cc1)[C@@H]2CO	4	nt	-7	69*	nt	nt
NC(=O)[C@@H]1[C@H]2C(=O)O[C@H](c3ccccc3)[C@H](c3ccccc3)N2[C@H](c2ccccc2OCCO)[C@@]12C(=O)Nc1ccccc12	24	nt	nt	84*	nt	nt
NNC(=O)CN1CCCc2ccccc21	-99	-28	-9	-87	71*	69*
O=C(O)c1ccc(N/N=C/c2cn(Cc3ccc(F)cc3)c3ccccc23)cc1	-33	-10	-15	-172	33	52*
O=C(C[C@H]1C[C@H]2c3cc(NC(=O)Nc4ccc(C(F)(F)F)cc4)ccc3O[C@H]2[C@H](CO)O1)NC1CCCCC1	0	nt	-4	14	nt	nt
COc1ccc(/C=N/NS(=O)(=O)c2ccccc2)cc1OC(=O)c1ccc(C)cc1	nt	11	nt	nt	15	26
COc1ccc2c(c1)C(CC(C)=O)N(c1ccc(-c3cnc(OC)nc3)cc1)C(c1ccsc1)=C2 (stereo not drawn)	15	nt	-19	12	46	9
CC(=O)N(C1CC(C)C(C#N)(C#N)C1(C#N)C#N)N(C)C (stereo not drawn)	36	1	3	75*	-11	8
C#CC(=O)N(c1ccc(OC)c(OC)c1)C(C(=O)NC1CCCC1)c1cccs1 (stereo not drawn)	45	10	101*	nt	11	61*
O=C(C=Cc1ccccc1O)c1ccccc1O	-1	-14	-43	nt	8	62*
CCNC(=O)C[C@H]1CC[C@@H]2[C@@H](COc3ccc(NC(=O)c4ccccc4)cc3C(=O)N2C)O1	-5	nt	-3	-13	nt	nt
Cc1cc(F)ccc1S(=O)(=O)Nc1ccccc1C(=O)Nc1ncn[nH]1	nt	2	nt	nt	18	18
O=C(Nc1ccc(OCC(F)(F)C(F)F)c(C(F)(F)F)c1)c1ccccc1	nt	-8	nt	nt	43	14
SMILES	EWS-Fli block	LMP1 NFkB inh	LGR2 antag	PAX8 inh HTS	TROY signal inh	TWEAK-Fn14 inh
COc1ccc(NC(=O)COC(=O)Cc2c[nH]c3ccccc23)cc1OC	6	70*	3	13	-7	6
O=C1N=C(N2CCN(c3ccccc3)CC2)S/C1=C\c1cn[nH]c1-c1ccccc1	3	20	60*	25	-5	26
Cc1ccc(-n2nc(C)c3cc(C(=O)O)sc32)cc1	nt	-10	nt	nt	nt	86*
Cc1csc(NC(=O)c2ccc(N3CCCC3=O)cc2)n1	47	69*	90*	51	70*	90*
CCC(=O)N[C@@H]1CC[C@@H](CC(=O)NCc2cc(F)cc(F)c2)O[C@H]1CO	4	nt	11	-4	nt	nt
C[C@@H]1CN([C@@H](C)CO)C(=O)c2cc(NC(=O)CCC(F)(F)F)ccc2O[C@@H](C)CCCCO[C@H]1CN(C)C	-6	nt	12	-4	nt	nt
CN(C)c1cccc(C(=O)Nc2cc(C(F)(F)F)ccc2-n2cnc3ccccc32)c1	8	-7	nt	81*	-16	19
C[C@H](CO)N1C[C@H](C)[C@@H](CN(C)Cc2cccc(F)c2)Oc2ncc(C#C[C@@H](C)O)cc2C1=O	-1	nt	5	nt	nt	nt
COc1cccc2cc(C(=O)N3CCc4ccccc43)c(=O)oc12	nt	1	nt	nt	14	50*
COCCNC(=O)C[C@H]1CC[C@H]2[C@H](COc3ccc(NC(=O)C4CCCC4)cc3C(=O)N2C)O1	5	nt	-2	5	nt	nt
N#Cc1ccc(CSc2nnc(-c3ccccc3)n2Cc2ccco2)cc1	nt	0	nt	nt	-27	3
O=C(CSc1nnc(SCc2ccc(Cl)cc2)s1)N/N=C/c1c[nH]c2ccccc12	nt	2	-9	nt	-12	13
Cc1ccc2c(COC(=O)c3ccccc3F)cc(=O)oc2c1	-64	-17	-90	2	24	63*
COC(=O)CSc1nnc(-c2sc3ccccc3c2Cl)o1	nt	4	nt	nt	35	64*
Cc1ccc(S(=O)(=O)Nc2ccc3c(c2)C(=O)N([C@@H](C)CO)C[C@H](C)[C@@H](CN(C)S(=O)(=O)c2ccc(C)cc2)OCCCC[C@H](C)O3)cc1	16	nt	18	61*	nt	nt
CSc1ccccc1OCc1cc(C(=O)N2CCC[C@H]2C(N)=O)no1	-2	63*	26	-13	7	28
COCCn1c(C)cc(/C=C2/NC(=O)N(c3cccc(Cl)c3)C2=O)c1C	-34	2	12	-32	81*	82*
Cc1cccc(C)c1NC(=S)Nc1c(C)n(C)n(-c2ccccc2)c1=O	2	-3	-4	76*	10	-9
CCN1/C(=C\C(=S)Nc2ccccc2)Sc2ccccc21	-62	-15	nt	-71	11	18
Cc1noc(C)c1S(=O)(=O)N(C)C[C@@H]1Oc2ccc(NS(=O)(=O)c3ccc(F)cc3)cc2CC(=O)N([C@H](C)CO)C[C@@H]1C	-11	nt	-11	nt	nt	nt
CCN(CC)c1ccc(/C=N/NC(=O)c2c(-c3ccccc3)noc2C)cc1	13	7	-3	16	53*	18
Cc1sc2ncnc(N3CCC(C(=O)Nc4nc(-c5cccs5)cs4)CC3)c2c1C	-35	6	-20	12	25	67*
CC(C)C#Cc1cnc2c(c1)C(=O)N([C@@H](C)CO)C[C@@H](C)[C@@H](CN(C)C(=O)c1cnccn1)O2	-15	nt	10	nt	nt	nt
COC(=O)C1=C(C)N(Cc2ccccc2)C(=NCc2ccccc2)N[C@H]1c1cccc(C(F)(F)F)c1	nt	7	nt	nt	17	-7
